Screening results (PubChem BioAssay)
TRHR ag = agonists of human TRH receptor | hit rate 0.18% among 360,000 | TRHR cells, calcium flux fluo-8, FDSS agonist mode | activation, % at 2 µM | AID 493084 | P34981
Target sequence (P34981 whole entry, looked up): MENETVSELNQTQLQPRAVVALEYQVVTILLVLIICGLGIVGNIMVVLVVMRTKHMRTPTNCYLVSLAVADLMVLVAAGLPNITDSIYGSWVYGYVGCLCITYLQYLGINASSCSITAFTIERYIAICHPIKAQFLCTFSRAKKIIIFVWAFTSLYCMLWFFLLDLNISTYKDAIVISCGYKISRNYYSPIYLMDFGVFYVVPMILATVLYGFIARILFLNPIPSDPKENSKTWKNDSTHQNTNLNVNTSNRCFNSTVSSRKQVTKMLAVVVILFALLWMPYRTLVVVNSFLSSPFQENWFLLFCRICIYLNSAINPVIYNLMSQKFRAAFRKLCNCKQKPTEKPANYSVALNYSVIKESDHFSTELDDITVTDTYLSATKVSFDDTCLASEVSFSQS
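Agonist-mode FDSS calcium read (Ex 480/Em 530, 1 s cycles) in 1536-well TRHR cells with fluo-8 dye, after 10-cycle baseline and 23 nL compound addition; TRH at EC20 (10 nM final) added afterwards for the enhancer phase.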
TRHR PAM = allosteric enhancers of human TRH receptor; TRHR cells, fluo-8 calcium fluorescence, EC20 TRH enhancement; enhancement, % at 2 µM; hit rate 0.66% among 360,000; in the data active = enhancement above about 30%
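TRHR-expressing cells loaded with fluo-8 calcium dye were read kinetically (ex 480/em 530) during compound addition, then stimulated with an EC20 of TRH (10 nM final). Enhancement of the Gq-mediated intracellular calcium response was scored.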
D1 ag = human D1 receptor agonism | P21728 | HEK293 T-REx D1 cells, calcium flux, agonist mode | activation, % at 2 µM | hit rate 1% among 360,000
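Inducible HEK293 T-REx D1 cells, force-coupled to calcium signalling, were plated at 4000 cells/well with tetracycline and held overnight at 30 C. After no-wash calcium dye loading, compound-evoked calcium rise over 180 s flagged agonists.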
D1 antagonist = blocks dopamine activation of the human D1 receptor; hit rate 3.2% among 360,000; P21728; activity change, negative = inhibition, % at 10 µM; AID 504652; HEK293 TREx D1 cells, calcium flux, dopamine EC80; stronger effect = lower value; in the data active = activity change below about -30%
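Calcium flux readout: force-coupled, inducible Hek293 Trex D1 line, cells induced overnight at 30 C with tetracycline, dye-loaded 30–90 min at RT. Antagonism scored against EC80 dopamine challenge given 180 s after compound.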
D1 potentiator = human D1 dopamine receptor positive modulation. P21728. HEK293 TREx D1 cells, calcium flux, dopamine EC20 potentiation. potentiation, % at 10 µM. hit rate 0.036% among 360,000. AID 504651; in the data active = potentiation above about 30%
Large screens that a line does not name were inactive; ! = a repeat was not active. An excerpt weighted towards active compounds, which were near 4.7% of everything screened. Cut-off read from the data, not from the text of the source, unless noted: active = activation above about 30%; inactive = the rest.

CCCN(c1ccccc1F)S(=O)(=O)c1cc(-c2cc(C)no2)ccc1OC	D1 antagonist -46
COc1ccccc1-c1noc2ncnc(Nc3ccccc3C)c12	none
Cc1ccccc1NC(=O)Cn1c([N+](=O)[O-])cnc1C	D1 antagonist -47.0
Cc1cc(NC(=O)CCN2CCC(C(N)=O)CC2)ccc1Br	none
NC1=NC(=Nc2ccc(Cl)cc2)c2ccccc21	D1 antagonist -41
CC(C)C[C@@H](CN(C)N=O)N(C[C@H](Cc1ccccc1)N(CCc1ccccc1)N=O)N=O	none
N#C/C(=C\c1ccc(O)cc1)C(=O)NCc1cccc(Cl)c1	D1 ag 53
Cc1cc(C(=O)N2CCN(c3ccc([N+](=O)[O-])cc3)CC2)n[nH]1	D1 antagonist -32
COc1cccc(/C=c2\s/c(=C/C(=O)c3ccc(C)cc3)[nH]c2=O)c1OC	none
CCOC(=O)Cc1csc(NC(=S)NC(=O)c2ccccc2)n1	none
COc1cc(F)cc(F)c1[S+](=O)([O-])N1CCN([S+](=O)([O-])c2ccc3c(c2)OCCO3)CC1	none
Cc1ccccc1OCc1nnc(SCC(=O)O)n1-c1ccccc1	none
COc1ccc(-c2noc(CSCC(=O)Nc3cc(OC)c(OC)c(OC)c3)n2)cc1OC	none
Cc1nc(C)c(C(=O)NCc2ccc(Cl)cc2)o1	D1 antagonist -61
CN(C)/C=C(\C#N)C(=O)N/N=C/c1ccccc1	D1 antagonist -31
c1ccc(CCCNc2ncnc3nc[nH]c23)cc1	D1 ag 193, D1 antagonist -57
CCOC(=O)c1[nH]c(C)c(/C=N/O)c1C	D1 antagonist -56.4
Cc1occc1C(=O)NNS(=O)(=O)c1ccc(Cl)cc1	TRHR PAM 37
COc1ccc2nc(NC(=O)c3cccc(-c4cc5ccccc5oc4=O)c3)sc2c1	D1 antagonist -33
O=C(O)c1cc(-c2ccc(Br)s2)nc2ccccc12	none
O=C1C2CCCCN2C(=O)N1CCN1CCN(c2ccc([N+](=O)[O-])cc2)CC1 (centres undefined)	D1 antagonist -33
CC1CCN(S(=O)(=O)c2cc(C(=O)N3CCN(c4cccc(Cl)c4)CC3)n(C)c2)CC1	none
COc1ccccc1N1CCN(C(=O)c2cc3c(s2)CCC3)CC1	none
CC(=O)Nc1ccc(SC[C@H](Cc2ccccc2)N2CC[C@@H](O)CCC2=O)cc1	none
CCOC(=O)c1c(C)oc2ncnc(Nc3cc(C)cc(C)c3)c12	none
COc1ccc(CC(=O)Nc2cc(Cl)ccc2O)cc1	D1 antagonist -35
CC(C)N1CCN(Cc2cccn2-c2nccs2)CC1CCO (centres undefined)	TRHR PAM 35.6
O=C(Cn1c(=O)n(-c2ccc(Cl)cc2)c(=O)c2oc3ccccc3c21)Nc1ccccc1	none
COC(=O)C1CCN(CC(=O)Nc2ccccc2Sc2ccccc2)CC1	TRHR PAM 35
COc1ccc(NC(=O)C2CCC(CNS(=O)(=O)c3ccc4c(c3)C(C)(C)C(=O)N4C)CC2)cc1 (centres undefined)	none
c1coc(CNc2ncnc3nc[nH]c23)c1	none
N#Cc1nc(Nc2cc(F)cc(F)c2)nc(NC2CCCC2)n1	none
COc1ccc(CCNC(=O)CCCCn2c(=O)c3ccccc3n(Cc3ccc(Cl)cc3)c2=O)cc1OC	D1 antagonist -52.7
COc1ccc(CC(=O)Nc2ccc(F)c(Cl)c2)cc1S(=O)(=O)N1CCOCC1	D1 antagonist -35
COc1cc(CNCc2c[nH]c3ccccc23)cc(OC)c1	D1 antagonist -39.8
CCCCc1cc(=O)oc2cc(OCC(=O)NCc3ccccn3)ccc12	D1 antagonist -42
O=C(Nc1ccccc1OCc1cc(=O)n2ccccc2n1)Nc1ccccc1C(F)(F)F	none
COc1ccc(C2N3CC4(C)CN2CC(C)(C3)C4O)cc1 (centres undefined)	none
CCOC(=O)/C=C1\NC(C)(C)Cc2cc(OC)c(O)cc21	none
C/C(=N\NC(=O)c1c(C)nc2ccccn12)c1ccccc1F	none
COc1cc2ccccc2cc1C(=O)Nc1ccc(N2CCN(C(=O)C(C)C)CC2)cc1	none
O=C(COC(=O)CNC(=O)c1ccccc1)Nc1cc(C(F)(F)F)ccc1Cl	none
CCCCc1cc(=O)oc2c(CN(CC)CC)c(O)c(Cl)cc12	none
COc1ccc(C(=O)OCCCN(C)C)cc1OC	none
CC1=C(C(=O)OC(C)C)C(c2ccncc2)n2ncnc2N1 (centres undefined)	none
O=C(OCC#CCSc1nnc(-c2cccc3ccccc23)o1)c1ccco1	D1 ag 32!
O=C(NC1CCCC1)c1cccc2c1C(=O)c1ccc(N3CCCCC3)cc1S2(=O)=O	none
O=C(NCc1cccnc1)c1nnc(Cc2ccc(F)cc2)o1	none
CCCc1cc(=O)oc2c(CN(CC)CC)c(O)c(Cl)cc12	D1 antagonist -44
CCN(CC)S(=O)(=O)c1ccc(Cl)c(NC(=S)NC(=O)C2CCCC2)c1	D1 ag 32 (no result: D1 potentiator)
COc1ccc(Br)cc1S(=O)(=O)N1CCCC1	D1 antagonist -36
Cc1ccc(S(=O)(=O)N2CCC(C(=O)OCC(=O)N(C)C3CCS(=O)(=O)C3)CC2)cc1C (centres undefined)	none
CCN(C(=O)CCn1cnc2onc(-c3ccc(F)cc3)c2c1=O)c1ccc(OC)cc1	none
COc1ccccc1NC(=O)C1CCN(c2cnccn2)CC1	none
CCC(CC)C(=O)Nc1nnc2n1CCS2	none
Cc1c(C(=O)NCc2ccccc2Cl)sc2nc3n(c(=O)c12)CCC3	none
COc1ccc(C2CC(Cn3cc(C#N)c(=O)n(C)c3=O)ON2C)cc1 (centres undefined)	D1 antagonist -34
Cn1c(CCN2CCN(c3ccccn3)CC2)nc2cc(NS(=O)(=O)c3ccccc3)ccc21	D1 antagonist -32
COc1ccc(-c2ccc(-c3noc(-c4ccccc4)n3)c(OC)n2)cc1	D1 antagonist -46
CCOc1ccc(CCNC(=O)c2ccc3[nH]c(C)c(C)c3c2)cc1	none
COc1ccccc1CNCC(O)Cn1c2ccccc2c2ccccc21 (centres undefined)	D1 ag 89.9
Cc1ccc(S(=O)(=O)c2cn(Cc3ccccc3Cl)c3ccc(F)cc3c2=O)cc1	none
COc1ccc2oc(C(=O)OCC(=O)Nc3ccc(N4CCOCC4)cc3)c(C)c2c1	D1 antagonist -31
Cc1cccc(-n2ncc3c(NC4CCCC4)ncnc32)c1	D1 antagonist -34
